# Measurements as given in PubChem BioAssay (NCATS).
# “And” between values parts separate entries of the source, which are not always exact repeats. Equal entries are not always repeated. Records with an inconclusive call do not appear. A number with no mark means an inactive call. The source made the active and inactive calls. Calls come from the whole dose curve; as a rule, active = well fitted curve in the direction sought with a large enough effect; inconclusive = small, poorly fitted or top-dose-only effect, or another doubt; inactive = no such curve, though single readings can be large; an effect the other way counts as inactive or inconclusive.
# Assays:
# [1] = Viability qHTS for spleen associated tyrosine kinase inhibitor (SYKi) drug resistant MV4-11 cells (AID 1963824); note: nearly all actives have a fitted effect of over 35% in size; note: potency is the fitted concentration of half-maximal effect
# Procedure, shortened: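 SYK-inhibitor-resistant MV4-11 AML cells were seeded at 500 per well onto compound and cultured 72 hours (37 °C, 5% CO2). CellTiter-Glo was then added, and after 10 min at room temperature, luminescence gave viability.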
# [2] = Quantitative highthroughput screen to assess conditional lethalithy of NOMO1 cells grown in RPMI1640 with untreated serum (RPMI+s) (AID 1963876); note: nearly all actives have a fitted effect of over 35% in size; note: potency is the fitted concentration of half-maximal effect;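 for Viability: 100% = DMSO wells and 0% = empty wells without cells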
# Procedure, shortened: (§1)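 Each medium arm—HPLM with 10% dialyzed FBS, or RPMI1640 with 5 mM glucose and 10% untreated or dialyzed FBS—was screened against an 11-point, 3-fold compound titration for 48 h at 37 °C, with CellTiter-Glo luminescence as endpoint.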
# [3] = Quantitative highthroughput screen to assess conditional lethalithy of NOMO1 cells grown in Human Plasma-Like Medium with dialyzed fetal bovine serum (HPLM+ds) (AID 1963878); note: nearly all actives have a fitted effect of over 35% in size; note: potency is the fitted concentration of half-maximal effect;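 for Viability: 100% = DMSO wells and 0% = empty wells on each plate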
# Procedure, shortened: as §1
# [4] = Quantitative highthroughput screen to assess conditional lethalithy of SEM cells grown in RPMI1640 with dialyzed fetal bovine serum (RPMI+ds) (AID 1963884); note: nearly all actives have a fitted effect of over 35% in size; note: potency is the fitted concentration of half-maximal effect;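 for Viability: series mostly up to about 46 µM; 100% = DMSO control wells and 0% = empty wells without cells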
# Procedure, shortened: as §1
# [5] = Cellular viability qHTS for adrenocortical cancer (ACC) cell line SW-13 (AID 1963989); conditions: SW-13 ACC cells viability, CellTiter-Glo, 48 h; activity (max response): hits give low values; note: nearly all actives have a fitted effect of over 65% in size; note: potency is the fitted concentration of half-maximal effect;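 for activity (max response): cells grown in serum-free medium with ITS supplement; % is set by controls: 0 for no effect and ±100 for the full control effect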
# Procedure, shortened: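 Viability was read as CellTiter-Glo luminescence after 48 h compound treatment (up to 46 uM final) of SW-13 cells grown serum-free; titration curves were fit with a four-parameter logistic model to give IC50 and efficacy.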
# [6] = Quantitative highthroughput screen to assess conditional lethalithy of P12 Ichikawa cells grown in Human Plasma-Like Medium with dialyzed fetal bovine serum (HPLM+ds) (AID 1963879); conditions: Potency: viability; note: nearly all actives have a fitted effect of over 35% in size; note: potency is the fitted concentration of half-maximal effect; for Viability: series mostly up to about 46 µM
# Procedure, shortened: as §1
# [7] = Quantitative highthroughput screen to assess conditional lethalithy of P12 Ichikawa cells grown in RPMI1640 with dialyzed fetal bovine serum (RPMI+ds) (AID 1963880); conditions: Potency: P12-Ichikawa viability; note: nearly all actives have a fitted effect of over 35% in size; note: potency is the fitted concentration of half-maximal effect;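 for Viability: 100% = DMSO wells and 0% = empty wells on each plate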
# Procedure, shortened: as §1
# [8] = Quantitative highthroughput screen to assess conditional lethalithy of P12 Ichikawa cells grown in RPMI1640 with untreated serum (RPMI+s) (AID 1963881); conditions: Potency: viability; note: nearly all actives have a fitted effect of over 35% in size; note: potency is the fitted concentration of half-maximal effect;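 for Viability: series mostly up to about 46 µM; 100% = DMSO wells and 0% = empty wells without cells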
# Procedure, shortened: as §1
# [9] = Cellular viability qHTS for adrenocortical cancer (ACC) cell line NCI-H295R (AID 1963990); note: nearly all actives have a fitted effect of over 60% in size; note: potency is the fitted concentration of half-maximal effect
# Procedure, shortened: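 CellTiter-Glo ATP luminescence, read 48 h after compound addition, measured viability of NCI-H295R adrenocortical cells grown serum-free with ITS. Final concentrations spanned up to 46 uM. Data normalized to DMSO and doxorubicin, fitted for IC50 and maximal response.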
# [10] = Quantitative highthroughput screen to assess conditional lethalithy of SEM cells grown in Human Plasma-Like Medium with dialyzed fetal bovine serum (HPLM+ds) (AID 1963882); note: nearly all actives have a fitted effect of over 35% in size; note: potency is the fitted concentration of half-maximal effect; for Viability: series mostly up to about 46 µM
# Procedure, shortened: as §1
# [11] = Quantitative highthroughput screen to assess conditional lethalithy of SEM cells grown in RPMI1640 with unreated serum (RPMI+s) (AID 1963883); note: nearly all actives have a fitted effect of over 35% in size; note: potency is the fitted concentration of half-maximal effect;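 for Viability: 100% = DMSO wells and 0% = empty wells without cells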
# Procedure, shortened: as §1
# [12] = Quantitative highthroughput screen to assess conditional lethalithy of NOMO1 cells grown in RPMI1640 with dialyzed fetal bovine serum (RPMI+ds) (AID 1963877);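 note: series mostly up to about 46 µM; 100% = DMSO control wells and 0% = empty wells; nearly all actives have a fitted effect of over 30% in size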
# Procedure, shortened: as §1
SMILES,Potency [1],Potency [2],Potency [3],Potency [4],Potency [5],Potency [6],Potency [7],Potency [8],activity (max response) [5],Potency [9],Potency [10],Potency [11],Potency [12]
CCCS(=O)c1ccc2nc(NC(=O)OC)[nH]c2c1 (stereo unspecified),23.7 µM (active) and 23.5 µM (active),20.9 µM (active),20.9 µM (active),9.35 µM (active),25.1 µM (active),–,–,–,–,–,–,–,–
CNc1nc(Nc2ccc(C(=O)N3CCOCC3)cc2OC)ncc1Cl,5.8 µM (active),inactive,inactive,–,–,inactive,inactive,inactive,-6.87%,inactive,–,–,–
CCOc1cc(CC(=O)N[C@@H](CC(C)C)c2ccccc2N2CCCCC2)ccc1C(=O)O,inactive,0.332 µM (active),–,inactive,–,–,3.32 µM (active),2.64 µM (active),–,25.1 µM (active),inactive,inactive,–
O=C(c1cc(Cc2n[nH]c(=O)c3ccccc23)ccc1F)N1CCN(C(=O)C2CC2)CC1,16.6 µM (active),inactive,–,–,–,–,20.9 µM (active),–,–,inactive,–,6.62 µM (active),–
Nc1nc(N)c2nc(CNc3ccc(C(=O)NC(CCC(=O)O)C(=O)O)cc3)cnc2n1 (stereo unspecified),0.0148 µM (active),inactive,–,–,–,–,–,–,–,–,–,0.0418 µM (active),–
CCCCn1c(=O)n(Cc2ccccc2F)c(=O)c2[nH]c(Cc3ccc(NC(C)=O)cc3)nc21,18.6 µM (active),inactive,inactive,inactive,–,inactive,inactive,inactive,-3.74%,inactive,inactive,inactive,–
CCNC(=O)c1cc2c(-c3cc(OCCN4CCCC4)c(Cl)cc3Cl)nc(N)nc2s1,0.162 µM (active),3.72 µM (active),4.18 µM (active),2.35 µM (active),1.6 µM (active),–,–,–,–,2.54 µM (active),2.96 µM (active),–,–
CN(C)C(=O)[C@H](O)[C@H](Cc1ccccc1)NC(=O)c1cc2cc(Cl)ccc2[nH]1,20.9 µM (active),inactive,–,2.35 µM (active),–,–,–,–,–,–,2.09 µM (active),2.64 µM (active),–
Cc1cnc(Nc2cccc(CN3CCOCC3)c2)nc1Nc1cccc(S(=O)(=O)NC(C)(C)C)c1,0.186 µM (active),inactive,inactive,–,–,–,–,inactive,-8.11%,inactive,–,–,–
O=c1cc(-c2ccccc2)oc2cc(O)c(O)c(O)c12,18.6 µM (active),5.9 µM (active),inactive,8.33 µM (active),–,5.9 µM (active),–,9.35 µM (active),-15.6%,–,–,4.18 µM (active),–
COc1ccc(C(=O)CC2(O)C(=O)Nc3c(Cl)ccc(Cl)c32)cc1 (stereo unspecified),3.26 µM (active),9.35 µM (active),–,4.18 µM (active),–,4.18 µM (active),–,4.69 µM (active),-14.9%,–,4.18 µM (active),3.72 µM (active),–
Cc1nc2ccc(C(=O)N3CCC4(CC3)CC(=O)c3c(cnn3C(C)C)C4)cc2[nH]1,20.9 µM (active),inactive,–,–,–,–,–,–,–,inactive,–,–,inactive
COc1cc2nccc(Oc3ccc(NC(=O)Nc4cc(C)on4)c(Cl)c3)c2cc1OC,0.833 µM (active),inactive,inactive,4.69 µM (active),11.2 µM (active),–,–,–,–,14.1 µM (active),–,3.32 µM (active),–
CN(NC(=O)CC(=O)NN(C)C(=S)c1ccccc1)C(=S)c1ccccc1,46.1 nM (active) and 4.2 nM (active),0.066 µM (active),0.066 µM (active),–,–,0.0831 µM (active),0.0741 µM (active),–,–,–,0.0371 µM (active),0.0417 µM (active),–
O=C(NC1CC1)c1cccc(-c2ccc3c(NC(=O)C4CC4)n[nH]c3c2)c1,4.68 µM (active),23.5 µM (active),–,16.6 µM (active),3.55 µM (active),10.5 µM (active),11.8 µM (active),11.8 µM (active),–,15.8 µM (active),–,14.8 µM (active),–
Clc1ccc(Nc2nnc(Cc3ccncc3)c3ccccc23)cc1,10.6 µM (active),–,inactive,–,–,inactive,inactive,inactive,–,–,–,–,inactive
COc1cc2c(cc1-c1c(C)noc1C)ncc1[nH]c(=O)n([C@H](C)c3ccccn3)c12,0.259 µM (active),3.32 µM (active),–,1.48 µM (active),–,5.9 µM (active),–,–,-16.6%,–,–,1.87 µM (active),–
COc1ncc(-c2ccc3nccc(-c4ccnnc4)c3c2)cc1NS(=O)(=O)c1ccc(F)cc1F,58 nM (active) and 132 nM (active),0.105 µM (active),–,–,1.12 µM (active),–,2.09 µM (active),0.743 µM (active),–,0.0282 µM (active),0.469 µM (active),–,–
Cc1cc(Nc2nc(N[C@@H](C)c3ncc(F)cn3)ncc2Cl)n[nH]1,1.05 µM (active),7.43 µM (active),–,2.64 µM (active),–,–,–,–,-20.7%,–,5.26 µM (active),1.05 µM (active),–
